Screens from PubChem BioAssay.
An excerpt weighted towards active compounds, which were near 1.7% of everything screened.
TrxR1 inh – inhibitors of rat thioredoxin reductase 1. O89049. recombinant rTrxR1, NADPH fluorescence consumption, selenite substrate. Potency, µM (top dose mostly 114 µM), without a hit: at the top dose activity change, negative = inhibition, usual class: inhibitors. 390,000 tested, 1% active. AID 588453; note: % is set by controls: 0 for no effect and ±100 for the full control effect; nearly all actives have a fitted effect of over 65% in size
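Rat TrxR1 (90 nM in the dispensed reagent) was pre-reduced with 400 uM NADPH for 5 min at room temperature, then incubated with compound for 15 min. After 400 uM selenite was added, NADPH fluorescence (Ex 340/Em 450 nm) was followed for 8 min.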
Glioma ERSR ind – ER stress response induction in glioma; U87-MG GRP78 promoter luciferase reporter, 16 h; Potency, µM, for inactives: top-dose activation, usual class: activators; 420,000 tested, 0.02% active; note: series mostly up to about 76 µM; % of control where 0% means no effect; nearly all actives have a fitted effect of over 35% in size
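Stably transfected U87-MG human glioma cells carrying a GRP78-based luminescent sensor were seeded at 1000 cells/well, pin-dosed with compounds and incubated 16 h. Luciferase reagent was then added, and end-point luminescence was read after 10 min at room temperature.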
TrxR1 substrate – substrates of rat thioredoxin reductase 1; O89049; purified TrxR1 substrate turnover, NADPH consumption readout; Potency, µM (series often up to 114 µM), inactives show top-dose activity change, negative = substrate turnover; 390,000 tested, 0.01% active; note: % is set by controls: 0 for no effect and ±100 for the full control effect; nearly all actives have a fitted effect of over 50% in size
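Rat TrxR1, dispensed at 90 nM, was prereduced with 400 uM NADPH (final) for 5 min at ~22 deg C, then incubated with compound 15 min before 400 uM selenite. A first-read NADPH fluorescence drop versus no-compound background flagged substrates.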
12-LOX inh – inhibitors of human 12S-lipoxygenase ALOX12 | P18054 | purified 12hLO, xylenol orange hydroperoxide absorbance | Potency, µM (series often up to 108 µM), for inactives: at the highest dose activity change, negative = inhibition, actives largely listed as inhibitors | 580,000 tested, 1.1% active | AID 1671190; note: % is set by controls: 0 for no effect and ±100 for the full control effect
Target sequence (P18054 whole entry, looked up): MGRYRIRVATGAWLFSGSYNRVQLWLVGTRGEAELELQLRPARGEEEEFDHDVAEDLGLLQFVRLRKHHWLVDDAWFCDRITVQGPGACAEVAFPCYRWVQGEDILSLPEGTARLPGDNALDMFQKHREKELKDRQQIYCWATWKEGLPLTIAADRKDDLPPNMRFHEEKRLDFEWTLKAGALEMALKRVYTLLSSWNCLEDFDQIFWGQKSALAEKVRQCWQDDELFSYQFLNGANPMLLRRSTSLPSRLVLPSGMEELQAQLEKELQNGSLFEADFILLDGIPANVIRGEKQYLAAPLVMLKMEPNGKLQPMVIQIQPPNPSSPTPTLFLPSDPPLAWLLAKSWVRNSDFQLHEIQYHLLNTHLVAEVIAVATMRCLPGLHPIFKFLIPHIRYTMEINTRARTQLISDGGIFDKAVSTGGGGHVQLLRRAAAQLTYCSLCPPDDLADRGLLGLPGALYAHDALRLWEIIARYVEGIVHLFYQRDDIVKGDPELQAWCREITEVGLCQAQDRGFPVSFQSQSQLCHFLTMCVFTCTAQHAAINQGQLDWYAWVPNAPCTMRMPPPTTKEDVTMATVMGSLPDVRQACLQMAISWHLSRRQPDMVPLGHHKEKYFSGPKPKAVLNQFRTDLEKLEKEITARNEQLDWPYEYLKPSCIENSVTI
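Hydroperoxide product was detected by ferrous iron/xylenol orange as the 573 to 405 nm absorbance ratio. Arachidonic acid at 40 uM (final) was turned over for 30 min at room temperature by 150 nM human 12hLO, pH 7.0 Hepes buffer, after 15 min compound preincubation.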
IDH1 R132H inh – human IDH1 R132H inhibition. O75874. IDH1-R132H enzyme, NADPH consumption, diaphorase/resazurin fluorescence. Potency, µM (series often up to 76.6 µM), without a hit: top-dose activity change, negative = inhibition, most hits filed as inhibitors. 390,000 tested, 0.093% active; note: % is set by controls: 0 for no effect and ±100 for the full control effect; nearly all actives have a fitted effect of over 65% in size
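IDH1-R132H (0.5 ug/mL) preincubated 30 min with compound, then NADPH (0.016 mM) and alpha-KG (2 mM) added; 80 min at RT, pH 7.5. Remaining NADPH coupled via diaphorase/resazurin to fluorescence (540/590 nm); concentration-response curves normalized to no-enzyme control.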
Anesthetic bind – candidate novel general anesthetic via apoferritin binding; P02791; apoferritin/1-aminoanthracene competitive binding, fluorescence; Potency, µM (highest dose often 77.5 µM), inactives show top-dose activity change, negative = displacement, actives largely listed as inhibitors; 350,000 tested, 0.074% active; note: % is set by controls: 0 for no effect and ±100 for the full control effect; nearly all actives have a fitted effect of over 20% in size
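Horse-spleen apoferritin (10 uM) was mixed with 50% saturated 1-aminoanthracene in PBS, exposed to compounds for 10 min at room temperature, and read for fluorescence (ex 380 nm, em 535 nm). Competitive displacement was fitted with a four-parameter Hill equation.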
Numbers without * were called inactive; [ ] = dose if it differs, or a comment. Calls come from the whole dose curve; as a rule, active = well fitted curve in the direction sought with a large enough effect; inconclusive = small, poorly fitted or top-dose-only effect, or another doubt; inactive = no such curve, though single readings can be large; an effect the other way counts as inactive or inconclusive. Potency is the fitted concentration of half-maximal effect.

What do the screens show for `CC(C)(C)N(Cc1ccc2c(c1)OCO2)C(=O)/C=C\S(=O)c1ccccc1` (centres undefined)?
TrxR1 inh: 79.4µM*; Glioma ERSR ind: -13.6%; TrxR1 substrate: -6.5%; 12-LOX inh: -19.3%; IDH1 R132H inh: 3.9%

What do the screens show for `O=C(c1ccco1)N1CCN(c2ncnc3scc(-c4ccccc4)c23)CC1`?
TrxR1 inh: -13.9%; Glioma ERSR ind: -5.7%; TrxR1 substrate: -0.7%; 12-LOX inh: 38.3%; IDH1 R132H inh: 4.3%; Anesthetic bind: -4.4%

What do the screens show for `O=C(c1ccco1)N1CCN(C(=O)c2ccco2)CC1`?
Glioma ERSR ind: -1.4%; 12-LOX inh: -7.0%

Results for O=C(NC1(O)C(=O)c2ccccc2C1=O)c1ccc(C(F)(F)F)cc1 ?
TrxR1 inh: -9.8%[57.1 µM]; Glioma ERSR ind: -0.9%; TrxR1 substrate: -7.3%[57.1 µM]; 12-LOX inh: inconclusive; IDH1 R132H inh: 6.1%; Anesthetic bind: 3.5%

How did OCCCNC(=S)Nc1ccc(Cl)cc1 do in these assays?
12-LOX inh: 50.1µM*

How did CCOC(=O)c1c(SCCN2CCCCC2)n(-c2ccccc2)c(=S)n(-c2ccccc2)c1=O do in these assays?
TrxR1 inh: 17.8µM*; Glioma ERSR ind: 9.1%; TrxR1 substrate: -4.4%; 12-LOX inh: -17.6%; IDH1 R132H inh: 5.5%

What do the screens show for `O=C(O)c1cc(-c2c[nH]c3ccccc23)nc2cc3ccccc3cc12`?
12-LOX inh: 12.6µM*; Anesthetic bind: 61.2%

Results for COc1ccc(NS(=O)(=O)c2ccc(NC(=S)NC(=O)c3cccnc3)cc2)nn1 ?
TrxR1 inh: 5.4%[57.1 µM]; Glioma ERSR ind: 3.8%; TrxR1 substrate: -0.1%[57.1 µM]; 12-LOX inh: inconclusive; IDH1 R132H inh: 18.0%; Anesthetic bind: -7.2%

What do the screens show for `CC(=O)N1CCc2cc(C(=O)CN3CCN(C(=O)c4ccco4)CC3)ccc21`?
TrxR1 inh: 15.8µM*; Glioma ERSR ind: 1.5%; TrxR1 substrate: -1.3%[57.1 µM]; IDH1 R132H inh: -4.3%; Anesthetic bind: inconclusive

What do the screens show for `Cc1ccc2c(NC(=S)NC(=O)c3ccccc3)cccc2n1`?
TrxR1 inh: 79.4µM*; Glioma ERSR ind: 2.9%; TrxR1 substrate: -21.8%; 12-LOX inh: inconclusive; IDH1 R132H inh: -5.6%; Anesthetic bind: inconclusive

How did COc1cc2c(-c3ccccc3O)nc3c(c(C)nn3-c3ccccc3)c2cc1OC do in these assays?
TrxR1 inh: 8.3%; Glioma ERSR ind: -0.9%; TrxR1 substrate: 4.5%; 12-LOX inh: inconclusive; IDH1 R132H inh: 29.6%; Anesthetic bind: 1.2%

What do the screens show for `COc1ccc2[nH]c(C)c(C(=O)CN3CCN(C(=O)c4ccco4)CC3)c2c1`?
TrxR1 inh: 28.2µM*; Glioma ERSR ind: -1.0%; TrxR1 substrate: -2.9%; 12-LOX inh: -6.1%; IDH1 R132H inh: 0.0%; Anesthetic bind: -3.9%

How did O=C(Nc1cc(F)ccc1F)N1CC(c2noc(-c3ccccc3)n2)C1 do in these assays?
12-LOX inh: 13.0%

Results for COc1ccc(C(=O)N2CC(c3nnc(-c4ccncc4)o3)C3(CCOCC3)C2)c(C)c1 (centres undefined) ?
12-LOX inh: 43.9%

Results for CC(=O)OCCCCCCCCCCC[N+]1(C)CCCCC1 ?
TrxR1 inh: -0.3%; Glioma ERSR ind: -3.7%; TrxR1 substrate: -8.4%; 12-LOX inh: inconclusive; IDH1 R132H inh: -4.0%; Anesthetic bind: -8.1%
